# Measurements from PMC4336329 (PLoS ONE, 2015).
# Out of some 310,000 compounds screened, about 14,000 (4.5%) showed an effect of 50% or more. The effect is printed as a negative number. The full list was thinned out, with strong results kept by preference.
# Target: human ether-à-go-go-related gene (hERG) potassium channel (human, UniProt Q12809)
# Assay: primary screen, population patch clamp on CHO cells stably expressing hERG; higher = less effect of the substance
# 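Also: peak tail current of the secondary pulse compared with the same well before compound.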
# Chain of human ether-à-go-go-related gene (hERG) potassium channel (Q12809 whole entry, looked up): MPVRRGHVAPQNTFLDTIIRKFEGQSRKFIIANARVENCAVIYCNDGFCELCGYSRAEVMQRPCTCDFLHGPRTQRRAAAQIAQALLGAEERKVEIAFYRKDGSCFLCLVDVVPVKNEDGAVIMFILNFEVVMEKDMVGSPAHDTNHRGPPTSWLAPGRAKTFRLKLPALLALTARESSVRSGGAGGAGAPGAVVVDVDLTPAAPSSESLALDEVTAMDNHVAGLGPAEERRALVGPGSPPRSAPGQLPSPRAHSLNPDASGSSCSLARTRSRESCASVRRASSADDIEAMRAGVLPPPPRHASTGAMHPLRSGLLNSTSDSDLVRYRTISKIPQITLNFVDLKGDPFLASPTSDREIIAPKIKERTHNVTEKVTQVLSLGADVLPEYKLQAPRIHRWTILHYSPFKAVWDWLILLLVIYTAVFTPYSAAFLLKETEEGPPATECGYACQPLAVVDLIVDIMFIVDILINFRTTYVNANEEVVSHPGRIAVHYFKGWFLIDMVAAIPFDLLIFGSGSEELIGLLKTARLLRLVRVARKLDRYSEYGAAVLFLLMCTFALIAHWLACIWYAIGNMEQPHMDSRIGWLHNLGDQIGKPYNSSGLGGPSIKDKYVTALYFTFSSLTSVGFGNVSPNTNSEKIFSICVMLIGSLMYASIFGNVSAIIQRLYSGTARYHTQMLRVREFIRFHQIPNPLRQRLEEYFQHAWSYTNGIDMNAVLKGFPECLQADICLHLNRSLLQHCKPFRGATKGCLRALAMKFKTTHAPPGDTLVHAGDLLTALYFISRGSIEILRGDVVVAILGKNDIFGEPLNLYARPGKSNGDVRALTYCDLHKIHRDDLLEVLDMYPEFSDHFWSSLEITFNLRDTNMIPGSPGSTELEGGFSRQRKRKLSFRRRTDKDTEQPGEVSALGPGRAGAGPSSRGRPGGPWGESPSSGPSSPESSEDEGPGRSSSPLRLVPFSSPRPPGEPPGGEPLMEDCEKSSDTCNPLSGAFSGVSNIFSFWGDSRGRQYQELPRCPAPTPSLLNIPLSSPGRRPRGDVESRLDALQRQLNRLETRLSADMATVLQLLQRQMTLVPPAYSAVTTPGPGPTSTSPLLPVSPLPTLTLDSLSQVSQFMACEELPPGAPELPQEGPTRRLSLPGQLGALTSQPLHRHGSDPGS
row,Compound,"hERG current change (%, negative = inhibition) at 10uM [%]"
1,COc1ccc(CCNC(=O)/C(C#N)=C/c2ccc(OCC(=O)NCC3CCCO3)cc2)cc1OC (centres unmarked),11.7
2,CCOC(=O)N1CCN(Cc2nc(-c3ccc(Cl)cc3)no2)CC1,-30.6
3,O=C(CSC1=NNC(c2ccccn2)S1)Nc1cccc(Cl)c1 (centres unmarked),12.6
4,CCOC(=O)CNC(=O)CSc1nnc(-c2cccc(C)c2)n1-c1ccc(OC)cc1,-62
5,CC1CC(C)CN(S(=O)(=O)c2cccc(C(=O)N3CCN(c4ccc(F)cc4)CC3)c2)C1 (centres unmarked),-51.9
6,O=C(NC1CCN(C(=S)Nc2ccc(F)cc2)CC1)c1ccco1,-39
7,OCC1(Cc2ccccc2C(F)(F)F)CCN(Cc2ccccc2)CC1,-41.3
8,Fc1ccc(N/N=C/c2ccncc2)c(F)c1,-9.23
9,CCN(CC(=O)Nc1c(F)cccc1F)C(=O)CSCC(=O)Nc1ccc(OC)cc1,-3.35
10,COC(/C=C/Nc1ccc(C)cc1)=C(C#N)C#N,-38
11,CCCn1nnc(NC(=O)c2cccc(OCC(C)C)c2)n1,-3.93
12,COc1ccc(CN2CCC(Oc3cc(C(=O)NC4CC4)ccc3OC)CC2)c(O)c1,-77.3
13,CCn1c(SCC(=O)c2ccc(OC)cc2)nnc1C1CC1,6.73
14,O=C(C1CCC(=O)N(C2CCCC2)C1)N1CCC(Oc2ccccc2Cl)CC1 (centres unmarked),-62.1
15,CCCC[n+]1ccc(-c2nc3ccc([N+](=O)[O-])cc3[nH]2)cc1,-59.5
16,CC(C)CNC(=O)COC(=O)/C=C/c1ccccc1[N+](=O)[O-],5.61
17,COC(=O)c1c(SCc2cccc3ccccc23)nc(=O)[nH]c1C,7.87
18,O=[N+]([O-])c1cccc(CN2CCN(c3ncccn3)CC2)c1,-1.26
19,O=C(NCCN1CCN(C(=O)c2ccc(Br)cc2)CC1)c1ccc(Br)cc1,-71.3

row,Compound,"hERG current change (%, negative = inhibition) at 10uM [%]"
1,CCOC(=O)/C(C#N)=N/Nc1ccc(S(=O)(=O)N2CCc3ccccc32)cc1,2.18
2,CNC(=O)CCCN1C(=O)c2ccccc2Sc2ncccc21,23.9
3,CCCc1[nH]n(-c2nc3ccccc3s2)c(=O)c1C=NCCN1CCOCC1,-34.5
4,COc1ccc(S(=O)(=O)N(CCCN2CCCC2=O)Cc2cc3c(C)ccc(C)c3[nH]c2=O)cc1,-36.1
5,Cc1ccc(C)c(S(=O)(=O)N2CCC3(CC2)OCCN3S(=O)(=O)c2cccs2)c1,5.64
6,CC(C)CCNC(=O)CN1N=C(c2ccc(Cl)cc2)CCC1=O,-15.8
7,CC(C)CN1CCN(Cc2nc3ccccc3s2)CC1CCO (centres unmarked),-56.8
8,Cn1nc(C(=O)N2CCCCC2)c2c1-c1ccccc1S(=O)(=O)C2,14.7
9,COc1ccc(NC(=O)CCCN2C(=O)CN(C)C2=O)c(OC)c1,-4.4
10,O=Cc1cn(CC(O)CN2CCCCC2)c2ccccc12 (centres unmarked),27.3
11,O=C(CCNC(=O)c1ccc([N+](=O)[O-])cc1)Nc1ccc(Cl)c(S(=O)(=O)N2CCOCC2)c1,-66.2
12,CN1CCN(c2ccc(NC(=O)Oc3ccccc3)cc2)CC1,17.4
13,CCOc1ccc(C(=O)NC(=S)Nc2ccccn2)cc1[N+](=O)[O-],-2.48
14,O=C(Nc1ccccc1)N1CCN(Cc2ccc3c(c2)OCO3)CC1,-26.1
15,COc1cc(C(=O)NCCN2CCCC2)cc(OC)c1OC.Cl,9.26
16,CC(C(=O)NC1CCCC1)N1CCN(S(=O)(=O)c2ccc(C(C)(C)C)cc2)CC1 (centres unmarked),-19.8
17,Cc1cc(NC(=O)c2cccc(Oc3ccccc3)c2)n[nH]1,1.16
18,Fc1ccc(/C=C/c2nnc(-c3cccs3)o2)cc1,16.7
19,c1coc(-c2cc(C3CCNCC3)[nH]n2)c1,15.5

row,Compound,"hERG current change (%, negative = inhibition) at 10uM [%]"
1,CCN(CC(=O)NC(C)C)C(=O)[C@@H](NC(=O)c1ccco1)C(C)C,11.5
2,O=C(NC1CC2CCCC(C1)N2Cc1ccc(F)cc1)c1ccc(F)cc1 (centres unmarked),-70.8
3,CN1CCN(CC(=O)Nc2cccc([N+](=O)[O-])c2)CC1,3.24
4,Cc1cc(NCCCn2ccnc2)n2ncc(-c3ccc(Cl)cc3)c2n1,-68
5,NC(=O)C(c1ccccn1)c1ncc(C(F)(F)F)cc1Cl (centres unmarked),11.7
6,CC(C)C[C@H](NC(=O)c1nc[nH]c1C(=O)NCc1ccc(CNC(=O)OC(C)(C)C)cc1)C(=O)OC(C)(C)C,2.06
7,COc1cccc(N(CC(=O)NC(C)c2ccccc2)S(C)(=O)=O)c1 (centres unmarked),22.3
8,OC(CNCc1ccco1)Cn1c2ccc(Br)cc2c2cc(Br)ccc21 (centres unmarked),-0.0278
9,COc1ccc(C(=O)Oc2cc(C)[nH]c(=O)c2[N+](=O)[O-])c(OC)c1,11.9
10,c1ccc2c(c1)nnn2-c1ncnc2sc3c(c12)CCCC3,-12.2
11,O=[N+]([O-])c1ccc(N2CCN(C(=S)NCc3ccc(Cl)cc3)CC2)cc1,-8.05
12,O=C(O)/C=C/C(=O)Nc1ccc(Oc2ncnc3cc(Cl)ccc23)nc1,18.4
13,CN1/C(=C\C(=S)NC(=O)c2cccc(Br)c2)C(C)(C)c2ccccc21,-7.85
14,O=C(c1cc(-c2ccc(O)cc2)on1)N1CCN(c2ccc(F)cc2)CC1,-23.6
15,COc1ccc([N+](=O)[O-])cc1CSc1ccccn1,1.85
16,COC(=O)c1cc(NC(=O)CN(c2ccc3c(c2)OCO3)S(C)(=O)=O)ccc1Cl,-8.58
17,CC(C)NC(=O)C1CCN(C2CCN(Cc3ccc4cccc(F)c4n3)CC2)CC1,-38.6
18,Nn1c(COc2ccccc2)nnc1SCc1cc(=O)[nH]c2ccccc12,-14.3
